An excerpt weighted towards active compounds, which were near 2.4% of everything screened.
A549 viability: counter-screen for Nrf2 inhibitors: cytotoxicity in A549 cells. AID 504648. Potency, µM (top dose mostly 46 µM), for inactives: top-dose activity change, negative = cytotoxicity, most hits filed as inhibitors. A549 ARE-Fluc cells, CellTiter-Fluor viability, 18-24 h. hit rate 0.16% among 390,000; also: % is scaled to controls: 0 for no effect and ±100 for the full control effect
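A549 ARE_Fluc cells in 5% FBS OPTI-MEM were exposed to compounds in concentration-response for 18-24 h at 37 deg C. Viability was read by CellTiter-Fluor fluorescence (Ex 405/Em 525) after 30 min, before the luciferase read.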
Nrf2 block: blocks Nrf2 signaling; A549 ARE-Fluc reporter, luciferase luminescence, 18-24 h; Potency, µM (doses to about 46 µM), for inactives: top-dose activity change, negative = inhibition, hits mostly inhibitors; hit rate 2.1% among 360,000; also: % is scaled to controls: 0 for no effect and ±100 for the full control effect; nearly all actives have a fitted effect of over 60% in size
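Cells were seeded and rested 2 h, then exposed to compounds for 18-24 h. CellTiter-Fluor was read first as a viability measure. BugLite was added 15 min before the final luminescent read of ARE-luciferase activity in A549 cells.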
PINK1 modulator: modulators of PINK1 expression; PINK1 immunofluorescence, high-content cytometry, 24 h; Potency, µM (titrated, usually from 76.6 µM), inactives show at the highest dose activation (PINK1 increase), usual class: activators; hit rate 0.2% among 410,000; AID 624263; active = well fitted activation curve with a large enough effect; inconclusive = small, poorly fitted or top-dose-only effect; cell line not stated here; also: % of control where 0% means no effect; nearly all actives have a fitted effect of over 65% in size
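Measures PINK1 amount and localization on or inside mitochondria by immunofluorescence. Stable cells get compounds at 5 concentrations for 24 hours before fixation and staining; CCCP controls included.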
Epigenetic reg: regulators of epigenetic silencing causing reporter derepression in mouse cells; Potency, µM (top dose mostly 53.9 µM), inactives show at the highest dose GFP activation, hits mostly activators; murine LDR cells, GFP reporter derepression, 30 h; hit rate 0.2% among 280,000; also: % of control where 0% means no effect; nearly all actives have a fitted effect of over 60% in size
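Readout is the number of GFP-expressing murine LDR cells, counted by cytometry following washing. Cells were treated with compound for 30 h at 37 C; the stably integrated CMV-GFP locus is normally silent.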
Nrf2 ARE act: activators of Nrf2 (ARE) signaling | AREc32 ARE-luciferase reporter (MCF7-derived line), luminescence, 24 h | Potency, µM (highest dose often 46.1 µM), inactives show at the top dose activation, hits mostly activators | hit rate 0.31% among 410,000 | AID 624171; also: % of control where 0% means no effect; nearly all actives have a fitted effect of over 65% in size
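Quantitative high-throughput format: AREc32 reporter cells, 1000 per well, received compound by pin transfer and were incubated 24 hr at 37 deg C, 5% CO2, before Steady-Glo luminescence detection.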
Active calls of the source: *; ? = inconclusive; nt = no result given; [ ] = remark or other dose. Unless noted, calls follow the shape of the dose curve; as a rule, active = well fitted curve in the direction sought with a large enough effect; inconclusive = small, poorly fitted or top-dose-only effect, or another doubt; inactive = no such curve, though single readings can be large; an effect the other way counts as inactive or inconclusive. Potency is read from the fitted curve at half-maximal effect.

SMILES | A549 viability | Nrf2 block | PINK1 modulator | Epigenetic reg | Nrf2 ARE act
CCC1CN(Cc2cn[nH]c2-c2ccccc2)Cc2cc(OC)ccc2O1 (stereo unspecified) | nt | nt | 1.2% | nt | nt
CCn1c(NCc2ccco2)nc2c1c(=O)n(C)c(=O)n2C | -2.9% | 8.3% | 1.2% | 3.1% | 5.2%
Oc1c(C=Nc2ccccc2)sc2ccccc12 | -4.0% | ? | -1.2% | 0.0% | 14.1µM*
CCCNC(=O)c1nnsc1S(=O)(=O)c1ccc(Cl)cc1 | ? | 23.1µM* | -0.6% | ? | -2.7%
O=C(Nc1nc2ccc(Br)cc2s1)c1ccco1 | -6.5% | ? | 4.2% | nt | 7.94µM*
Brc1cccc[n+]1CCCCCC[n+]1ccccc1Br | nt | nt | 1.2% | nt | nt
CCOC(=O)N1CCC(NC(=O)c2ccc3c(c2)N(Cc2ccccc2)C(=O)c2ccccc2S3(=O)=O)CC1 | 1.3% | -13.1% | 0.1% | 5.3% | 5.5%
COc1cc(-c2nn3c(-c4cc(-c5ccccc5)n[nH]4)nnc3s2)cc(OC)c1OC | ? | 20.6µM* | ? | nt | nt
CCC1(c2ccc(F)cc2)NC(=O)N(CC(=O)N2CCN(S(=O)(=O)c3ccc(C)cc3C)CC2)C1=O (stereo unspecified) | -22.1% | 18.4µM* | 2.1% | nt | 6.3%
CC(=O)NC1CCCC1C#N (stereo unspecified) | nt | nt | -0.3% | nt | nt
NCCCCCc1nnc(SCc2ccccc2Cl)o1 | ? | 13µM* | -0.8% | -1.2% | -2.2%
Cc1ccc(CN2CCc3nnc(C(NS(C)(=O)=O)C(C)C)n3CC2)cc1C (stereo unspecified) | nt | nt | 0.3% | nt | nt
COc1ccc(C2=Nn3c(nnc3-c3ccccc3O)SC2)c(OC)c1 | 4.0% | 5.8% | nt | nt | nt
COc1ccc(OC)c(NC(=O)c2cc3c(Cl)nc4ccccc4c3s2)c1 | -2.7% | -9.5% | 8.4% | 0.9% | -0.5%
O=C(NCCSc1ccccn1)c1ccc(Cl)cc1 | 2.5% | ? | 5.5% | 0.8% | -0.3%
S=c1ncc2n[nH]nc2[nH]1 | nt | nt | 0.8% | nt | nt
CCCN1C(=O)/C(=C\C=C2/C=CN(CC)c3ccccc32)SC1=S | -18.8% | -12.4% | 12.0% | 0.0% | -0.4%
CCN(CC)CCC[C@H](C)Nc1c2ccc(Cl)cc2nc2ccc(OC)cc12 | nt | nt | nt | 3.55µM* | nt
COc1ccc2o/c(=N\O)c(C(=O)Nc3ccccc3OC)cc2c1 | -5.2% | -1.4% | -1.0% | -4.1% | 9.8%
O=C(Nc1cccc(C(=O)NC2CC2)c1)c1ccc(Cl)c(S(=O)(=O)N2CCOCC2)c1 | -0.5% | -10.0% | 1.3% | nt | -0.6%
CCc1ccc(-n2c(=O)c3c4c(sc3n(CC(=O)c3ccc(F)cc3)c2=O)CCC4)cc1 | 3.7% | ? | 3.2% | 0.0% | -1.1%
CCSC1=C(C#N)C(c2ccc(Cl)cc2)C2=C(CCCC2=O)N1 (stereo unspecified) | ? | 20.6µM* | -1.7% | -1.1% | 0.2%
CC(=O)N1CCSc2ccc(S(=O)(=O)Nc3ccccc3C)cc21 | -22.2% | 13µM* | 0.5% | nt | 0.1%
Cc1cc(C)c(-c2csc(Cc3nc(-c4cc5ccccc5oc4=O)cs3)n2)cc1C | 0.6% | ? | 10.7% | 0.0% | -0.5%
Cc1ccc(C)c(N2CCN(C(=O)Cc3cn(C)c4ccccc34)CC2)c1 | ? | 20.6µM* | -1.2% | -1.0% | 2.6%
SMILES | A549 viability | Nrf2 block | PINK1 modulator | Epigenetic reg | Nrf2 ARE act
COc1cc(OC)c(OC)cc1CNC(=O)c1ccc(COc2ccccc2)cc1 | -12.4% | 16.4µM* | 0.2% | nt | 1.0%
Cc1nc2ccccc2c(=O)n1NS(C)(=O)=O | 2.4% | nt | -0.6% | -1.1% | -0.7%
Cc1ccc(C(=O)N2N=C(c3cccc(NS(C)(=O)=O)c3)CC2c2cccs2)cc1 (stereo unspecified) | 0.3% | 23.1µM* | -0.4% | nt | 14.3%
Cn1cccc1/C=C1\CC(C(C)(C)C)C/C(=C\c2cccn2C)C1=O (stereo unspecified) | -2.6% | ? | ? | 2.82µM* | ?
O=C(Nc1cccc(F)c1)c1cccnc1NCCc1ccccc1 | -20.5% | 23.1µM* | 4.5% | -1.1% | 2.6%
CCc1ccc(NC(=O)c2sc3nc(C)c(Cl)c(C)c3c2NC(=O)c2ccccc2OC)cc1 | 8.4% | 3.7% | -0.4% | -1.1% | -0.9%
CC(NC(=O)C1CCC1)c1ccc(Br)cc1 (stereo unspecified) | -4.1% | -3.5% | -0.1% | 0.0% | 2.2%
Cc1ccc(CNC(=O)c2nc(S(=O)(=O)Cc3ccc(C)cc3)ncc2Cl)cc1 | -19.8% | 11.6µM* | 7.6% | -3.4% | 9.6%
N#C/C(=N/Nc1ccc(OC(F)(F)F)cc1)C(N)=S | ? | ? | 14.1µM* | -1.3% | 19.5%
COC(=O)c1[nH]c2ccccc2c1NC(=O)CN1CCN(c2cccc(OC)c2)C(C)C1 (stereo unspecified) | -24.4% | 25.9µM* | -2.1% | 1.2% | 1.7%
Cc1cc(NC(=O)CCCSc2nc(-c3ccco3)cc(C(F)(F)F)n2)n(-c2ccccc2)n1 | -17.0% | 25.9µM* | -0.2% | -1.0% | 3.1%
Cc1ccc(C)c(CN2C(=O)CSc3ccc(C(=O)NCc4ccc(F)cc4)cc32)c1 | 0.0% | 5.7%[9.27 µM] | 10.7% | 1.6% | -1.0%
Cc1cccc(Cn2c(SCc3ccc(C(=O)N4CCCCCC4)cc3)nc3ccncc32)c1 | -0.3% | 23.1µM* | 1.8% | ? | -1.1%
Cc1ccc(S(=O)(=O)CC2CSc3nc(N)cc(=O)n32)cc1 (stereo unspecified) | -12.7% | -11.0% | -0.6% | -0.8% | -0.5%
CCC(=O)Oc1ccc2c(c1)O/C(=C\c1ccco1)C2=O | -17.4% | -0.7% | 1.4% | 4.5% | 7.94µM*
CCCCN1C(=O)/C(=C/C=C2\N(C)c3ccccc3C2(C)C)SC1=S | nt | nt | nt | 2.51µM* | nt
Cc1cccc(COCC(CC(C)C)N2CCN(C(=O)c3ccc(C(C)(C)C)cc3)CCC2=O)c1 (stereo unspecified) | ? | 23.1µM* | -1.1% | -2.6% | -5.6%
COc1ccc(N2CCN(C(=O)c3ccc(N(C)S(=O)(=O)c4ccc(OC)cc4)cc3)CC2)cc1 | 10.2% | 25.9µM* | -1.1% | 2.2% | 2.9%
CCOC(=O)C1=C(N)Oc2ccc3ccccc3c2C1c1ccc(O)cc1 (stereo unspecified) | 2.0% | -9.0% | 1.8% | nt | 14.2%
COc1ccc(-n2c(/C=C/c3c(C)[nH]c4ccccc34)nc3ccccc3c2=O)cc1 | 7.7% | ? | 13.3% | 10µM* | 0.0%
O=C(Nc1ncnc2c1C(c1ccccc1)c1c(ccc3ccccc13)O2)c1ccccc1 (stereo unspecified) | ? | ? | -0.7% | nt | 8.4%
COC(=O)C/C=C\[C@@H](C)[C@@H](/C=N\OCC[C@@H]1C=C[C@H](OC(C)=O)[C@H](COC(C)=O)O1)OC | nt | nt | nt | 1.1%[10.1 µM] | nt
O=C(/C=C/Nc1ccc(F)cc1F)c1ccco1 | ? | ? | -0.5% | 0.8% | 6.31µM*

Screens from PubChem BioAssay.
